From PubChem BioAssay
Sampled rows, rich in hits. Any-hit rate of the full collection: about 6.2%.
Mot1-301 SUMO: yeast Mot1-301 growth rescue at high temperature, primary screen, SUMOylation pathway inhibitor project, S. cerevisiae, ATP luminescence, 38.5C | S. cerevisiae Mot1-301 growth rescue; percent above DMSO median, 100 means doubled | growth rescue, % at 18.8 µM | 1% of 320,000 active;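 active means every valid replicate shows activation above 250% relative to neutral control wells; inactive means the rest, any valid replicate at or below 250%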;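 further: OY570 slx delta 5 strain wells were the positive control but not used for scaling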
NTR1 ag: agonists of human NTR1, primary screen, imaging, U2OS cells, beta-arrestin-GFP, high content. NTR1-U2OS beta-arrestin-GFP spot imaging, agonist mode. activation, % at 20 µM. 0.17% of 330,000 active;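 active means activation at or above 40% of the spot to cytoplasm intensity ratio, with at least 20 cells analyzed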;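 further: 0% = DMSO without peptide and 100% = 100 nM NTR1 peptide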
Target sequence (P30989 whole entry, looked up): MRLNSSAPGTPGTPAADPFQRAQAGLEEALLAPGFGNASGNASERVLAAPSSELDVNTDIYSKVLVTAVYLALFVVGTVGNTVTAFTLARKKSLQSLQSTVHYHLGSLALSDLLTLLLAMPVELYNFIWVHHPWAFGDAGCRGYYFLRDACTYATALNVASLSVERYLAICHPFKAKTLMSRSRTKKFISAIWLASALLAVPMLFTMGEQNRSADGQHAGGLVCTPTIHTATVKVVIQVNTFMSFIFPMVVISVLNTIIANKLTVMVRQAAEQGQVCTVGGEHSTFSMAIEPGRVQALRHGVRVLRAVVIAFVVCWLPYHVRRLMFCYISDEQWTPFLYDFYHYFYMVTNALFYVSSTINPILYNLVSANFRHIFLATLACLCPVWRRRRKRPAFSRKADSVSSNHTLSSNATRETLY
GRIN3A LBD mod: binders of NR3A ligand-binding domain, primary screen, biophysical, differential scanning fluorimetry, uHTS | NR3A LBD differential scanning fluorimetry, Tm shift; 0% = protein alone, 100% = glycine-bound protein | Tm shift relative to glycine control, % at 25 µM | Glutamate receptor ionotropic, NMDA 3A (GRIN3A) ligand-binding domain | AID 1259313, 2017 | 2.5% of 340,000 active;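 active means melting temperature shift of at least 10% of the positive control shift, at one fixed dose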
H9c2 protect: cardioprotection against H2O2-induced cell death, primary screen, uHTS, H9c2 cells, ATPLite luminescence | H9c2 cardiomyocytes, H2O2 injury protection, 2 h | protection from H2O2 cell death, % at 20 µM | 0.63% of 360,000 active | AID 588492, 2011;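 active means compounds giving at least 50% protection of heart cells from peroxide-induced death in the single-dose screen, raw or plate-pattern-corrected value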;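 further: 0% = DMSO wells with peroxide and 100% = DMSO wells without peroxide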
AHR activator: AHR activators, primary screen, cell-based, luminescence, luciferase reporter, human; 2.5% of 320,000 active; AHR-responsive luciferase reporter cells; activation, % at 5 µM; in the data active means activation above about 47%;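 further: 0% = vehicle wells and 100% = reference agonist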
AI-2 QS mod: Vibrio harveyi AI-2 quorum sensing modulators, primary screen, JMH597 strain, luminescence/OD600 ratio. activity change, % at 7.5 µM. Vibrio harveyi JMH597 AI-2 luminescence/OD600 ratio, 9 h; hits give low values; strain lacks LuxN and CqsS sensors; 0 = neutral-control median. 0.4% of 300,000 active. AID 2094, 2009; in the data active means activity change below about -75%, passing the limit was not always enough;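 further: luminescence divided by OD600 gain over 9 h not by final OD600 alone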
Yeast Mot1 SUMO: growth restoration of Mot1-301 yeast on galactose, dose response, SUMO pathway inhibitor project, whole organism, S. cerevisiae, ATP luminescence, cherry-picked samples. shares compounds with Mot1-301 SUMO. S. cerevisiae Mot1-301 galactose growth, 24 h; -100 = growth of slx-deleted rescue strain. growth activity, percent, % at 42 µM. 2,300 tested, under 10 active. AID 493004, 2010;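 active means Signal drops as the depositor expects, and the fitted half-maximal dose is no more than ten times the top valid tested dose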;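 further: more negative values mean stronger growth rescue toward the control strain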
* marks the source's active call; other numbers are inactive results; / = not tested or not shown; + = active, no number; ! = not confirmed by another sample; [ ] = another dose, or the depositor's remark.

SMILES	Mot1-301 SUMO	NTR1 ag	GRIN3A LBD mod	H9c2 protect	AHR activator	AI-2 QS mod	Yeast Mot1 SUMO
COC(=O)c1ccccc1NC(=O)c1cnn2c(C)cc(C)nc12	892*	4	-1	1	7	0	1
O=C(Cc1c(F)cccc1Cl)OCC(=O)c1ccc[nH]1	36	0	1	-3	-2	/	/
CCC(c1nnnn1C1CCCC1)N1CCN(c2cccc(OC)c2)CC1 (stereo not given)	747*	1	0	-2	0	24	0[21 µM]
NS(=O)(=O)c1ccc(CNC(=O)c2ccc(Cl)c(S(=O)(=O)NCc3ccccc3)c2)cc1	-16	0	-4	12	-1	/	/
Cc1ccc(NC(=O)C(=O)NCC2CCCN2S(=O)(=O)c2cccs2)cc1 (stereo not given)	464*	-2	0	-5	7	10	0
O=S(=O)(Nc1ccc(N2CCOCC2)cc1)c1cccs1	579*	3	-1	0	-1	28	1
COCCCNCC(O)COc1cccc2[nH]c(C)cc12 (stereo not given)	773*	1	0	4	1	12	0
CCOC(=O)N1CCN(c2nnnn2-c2ccccc2)CC1	366*	1	-2	-8	1	-1	0
CC(C)COc1ccc(C(=O)Nc2ccc([N+](=O)[O-])cc2)cc1	691*	1	-4	-6	3	-24	0
NN1C(=O)NC(c2ccccc2)(c2ccccc2)C1=O	543*	0	-1	-2	1	26	0
C[C@@H]1CN([C@@H](C)CO)C(=O)c2cc(Br)cnc2O[C@H]1CN(C)C(=O)NC1CCCC1	/	/	/	3	/	/	/
CCOc1ccc(NS(=O)(=O)c2ccc(C(=O)NCc3cccnc3)cc2)cc1	449*	2	1	-12	1	/	1
CC1CC(C)CN(S(=O)(=O)c2ccc3c(c2)CC(C)N3C(=O)C2CC2)C1 (stereo not given)	504	2	3	-8	2	21	/
CCCN(CC(=O)Nc1ccccc1C)C(=O)/C=C/c1ccc(OC)c(OC)c1	/	/	/	4	/	/	/
CSc1ncccc1C(=O)OCC(=O)c1ccc(S(=O)(=O)N2CCCCC2)cc1	3	0	-1	-6	2	22	/
COc1ccccc1OCCSc1nc2ccccc2n1CCC(=O)O	+	1	2	-3	1	12	0
O=S(=O)(NCc1ccc(Cl)cc1)c1cnc[nH]1	+	-3	-1	-1	0	14	1
O=C(Nc1ccccc1N1CCOCC1)c1cc(Br)c(Br)s1	760*	6	0	-3	4	23	-1
Cc1nc(C(F)(F)F)c(C(=O)O)cc1-c1nc(-c2ccccc2)cs1	-14	0	-1	-1	-2	23	/
COc1ccc(CNc2ccc(Br)cc2)cc1	/	4	1	-13	4	-2	/
Cc1cc(C)cc(NC(=O)NC(C)C2CCCO2)c1 (stereo not given)	10	0	0	16	14	8	/
COc1ccc(/C=C\C(=O)NCC(=O)N/N=C/c2cccc(OC)c2O)cc1	-23	15	7	44	2	18	/
CCOc1ccc(CN2CCNC(=O)C2CC(=O)NCc2csc(C(C)C)n2)cc1 (stereo not given)	/	0	-1	-5	/	18	/
CC(=O)Oc1oc(-c2ccccc2)nc1C=Nc1ccc(N(C)C)cc1	-18	5	3	-6	5	19	/
COc1cc(/C=N/n2cnnc2)ccc1OCc1ccccc1	540*	-1	2	0	0	9	1
SMILES	Mot1-301 SUMO	NTR1 ag	GRIN3A LBD mod	H9c2 protect	AHR activator	AI-2 QS mod	Yeast Mot1 SUMO
N#CC(CC(=O)c1ccc(F)cc1)c1ccc2c(c1)OCO2 (stereo not given)	420*	-1	1	6	23	0	0
O=C(OCc1ccccc1)c1cccc(-c2nnn(Cc3ccccc3)n2)c1	391*	-1	1	-8	15	-1	0
CCc1c(C)sc(NC(=S)Nc2nc(C)cc(C)n2)c1C(=O)OC	-2	22	-19	-2	12	-1	/
CCCCC1=CC2=CC(=O)C(C)(OC(=O)CC)C(=O)C2=CN1CCc1ccc(Br)cc1 (stereo not given)	526*	2	-2	-6	-4	2	0
CCCNC(=O)Cn1nc(C)n2c(cc3cc(F)ccc32)c1=O	+	0	2	-2	/	57	0
Cc1nc(C)n(CC(=O)N2CCCC(C(=O)c3cccc4ccccc34)C2)n1 (stereo not given)	365*	0	0	0	2	20	-1
O=C(c1ccc(OC2CCN(CCc3ccccc3)CC2)cc1)N1CCCC1	608*	0	-2	7	3	2	0
Cc1ccc(S(=O)(=O)N/N=c2\sc3ccccc3n2C)cc1	-18	1	0	0	23	17	/
O=c1oc2cc(S(=O)(=O)NCCCO)ccc2c2ccc(S(=O)(=O)NCCCO)cc12	461*	1	-1	-11	1	3	0
Cc1ccc(N2CC(C(=O)N3CCC(C(=O)Nc4ccc(Br)cc4)CC3)CC2=O)cc1 (stereo not given)	0	1	-17	-6	0	2	/
CC(=O)N1CCN(CC(O)COc2ccc(OCc3ccccc3)cc2)CC1 (stereo not given)	402*	2	-4	-2	0	24	0
CN(C)/C=C/C(=O)c1ccncc1	877*	0	1	5	2	-1	0
COc1ccc(Cc2nnc(NC(=O)c3ccccc3Cl)s2)cc1OC	-6	0	-1	0	5	18	/
COc1cc(CN2CCN(c3ncccn3)CC2)cc(OC)c1	534*	0	2	0	-1	5	0
COc1ccc(-c2cc3cccc(OC)c3oc2=O)cc1	-18	1	-1	-14	8	7	/
